The list is not random: actives were taken first. Their share in the collection is about 2.4%.
M1 PAM parental – counter-screen for M1 PAMs: effect in parental CHO-K1 cells; ATP EC20, Fluo-8 calcium fluorescence; 0% at ATP EC20, 100% at ATP max; activation, % at 3 µM; 360,000 tested, 0.02% active; AID 602247;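 active means activation above the run cutoff, the mean activation of all test compounds plus 3 SD, cut at about 40% in these data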;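 further: peak over basal fluorescence ratio in a 140 s read after ATP addition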
CHO-K1 Ca antag – counter-screen for M1 antagonists: effect in parental CHO-K1 cells; ATP-induced calcium, Fluo-8 fluorescence; inhibition, % at 3 µM; 360,000 tested, 0.6% active; AID 602250;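 active means inhibition above a per-plate cutoff, the plate's mean sample inhibition plus 3 SD, cut at about 24% in these data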;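 further: 0% = DMSO plus EC80 ATP and 100% = DMSO alone without ATP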
CHRM1 PAM – positive allosteric modulators of human M1 muscarinic receptor | P11229 | CHO-K1 hM1, Fluo-8 calcium fluorescence, ACh EC20; 0% = ACh EC20, 100% = maximal ACh | activation, % at 3 µM | 360,000 tested, 0.088% active | AID 588819; in the data active means activation above about 19%, passing the limit was not always enough
Target sequence (P11229 whole entry, looked up): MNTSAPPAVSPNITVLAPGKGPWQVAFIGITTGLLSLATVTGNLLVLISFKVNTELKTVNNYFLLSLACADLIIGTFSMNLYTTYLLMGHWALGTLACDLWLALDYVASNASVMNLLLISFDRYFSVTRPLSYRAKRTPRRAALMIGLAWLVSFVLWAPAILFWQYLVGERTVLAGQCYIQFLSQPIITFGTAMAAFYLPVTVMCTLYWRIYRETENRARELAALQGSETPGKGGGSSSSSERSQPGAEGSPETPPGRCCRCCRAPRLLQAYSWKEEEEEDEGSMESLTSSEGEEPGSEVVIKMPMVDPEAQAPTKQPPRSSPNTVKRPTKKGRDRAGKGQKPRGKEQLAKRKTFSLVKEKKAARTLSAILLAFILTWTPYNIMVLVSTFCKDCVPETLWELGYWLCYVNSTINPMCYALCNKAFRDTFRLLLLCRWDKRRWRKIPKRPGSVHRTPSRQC
M1 antag – antagonists of human M1 muscarinic receptor | P11229 | CHO-K1 hM1, Fluo-8 calcium fluorescence, ACh EC80 antagonist | inhibition, % at 3 µM | 360,000 tested, 1.3% active;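 active means percent inhibition above its own plate's cutoff, namely the mean of that plate's compound wells plus 3 SD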;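 further: peak over basal fluorescence ratio during 140 s after agonist addition; 0% = ACh EC80 plus DMSO and 100% = DMSO alone without agonist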
M1 ag – human M1 muscarinic receptor agonism. P11229. CHO-K1 hM1, Fluo-8 calcium fluorescence, agonist mode; 0% DMSO, 100% acetylcholine EC100. activation, % at 3 µM. 360,000 tested, 0.33% active;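 active means activation above the run's mean compound activation plus 3 SD, cut at about 16% in these data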;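 further: peak over basal fluorescence ratio within a 140 s kinetic read after compound addition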
M1 ag parental – counter-screen for M1 agonists: effect in parental CHO-K1 cells | Fluo-8 calcium fluorescence; scaled to maximal ATP response, vehicle zero | activation, % at 3 µM | 360,000 tested, 0.48% active | AID 602248; in the data active means activation above about 15%;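 further: untransfected CHO-K1 host cells lacking M1 receptor as counterscreen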
Active calls of the source: *; x = no result shown.

SMILES	M1 PAM parental	CHO-K1 Ca antag	CHRM1 PAM	M1 antag	M1 ag	M1 ag parental
CCCOc1ccc(CNC(=O)CCC(=O)n2ncc3cc(C)ccc32)cc1	2	-6	1	-4	-10	0
CCCn1c2ccc(C)cc2c2nnc(SCCN3CCCCC3)nc21	-7	-14	-20	20	-10	0
COc1ccc(C(CNC(=O)Cc2ccc(-c3ccccc3)cc2)N(C)C)cc1 (stereo unspecified)	3	-7	-29	42*	-11	3
CN(C)c1ccc(CN(C(=O)COc2ccccc2)C2CCS(=O)(=O)C2)cc1 (stereo unspecified)	8	27*	10	-3	-2	0
Cn1c(=O)n(C)c2cc(S(=O)(=O)Nc3ccccc3O)ccc21	34	-18	-1	5	-4	4
CCOC(=O)c1[nH]c2ccc(C)cc2c1N	-1	-14	-1	-5	-1	0
O=[N+]([O-])c1cc(-n2cnnn2)ccc1N1CCC(Cc2ccccc2)CC1	-3	25*	3	8	0	0
Cc1c(C(=O)OCC(=O)N(C)Cc2ccccc2)oc2ccccc12	-8	5	0	-1	-8	1
CC(=O)C1=CCC(c2ccc(C)cc2)N(S(=O)(=O)c2ccc(C)cc2)C1 (stereo unspecified)	3	2	-4	-4	-4	2
O=C(CCN1CCCCCC1)c1ccccc1	18	-7	1	-16	4	0
CSc1ccc(CN(C)CC(=O)NC(=O)NCCC2=CCCCC2)cc1	21	-31	-6	-5	-7	1
OC(c1ccccc1)C(NCCNCc1ccccc1)c1ccccc1 (stereo unspecified)	4	-3	-24	38*	-9	1
C=CCn1c2ccccc2c2nnc(SCCN3CCCCC3)nc21	18	-19	-29	53*	-10	0
COc1cccc(-c2nn(C)c3sc(C(=O)N4CCOCC4)cc23)c1	-7	10	1	3	-1	1
Cc1c(C(=O)OC(C)CCN(C)C)oc2ccccc12 (stereo unspecified)	9	-4	-22	98*	-5	1
O=S1(=O)N[C@H](Cc2ccccc2)COc2cc(N3CCC[C@@H]3CO)ccc21	6	-10	x	x	x	3
CCN1CCN(c2ncnc3scc(-c4ccc(C)c(C)c4)c23)CC1	-6	-3	-32	85*	-11	0
COc1cccc(NC(=O)CSc2nnc(-c3ccoc3C)n2CC2CCCO2)c1 (stereo unspecified)	4	-3	2	0	-3	0
Cc1cc(C)cc(OCCCCn2cncn2)c1	12	-3	11	-20	-5	1
N=c1occ(C(=O)c2cc(F)ccc2O)cc1C(=O)NC1CCCCC1	-15	24*	-11	17	0	5
CCOC(=O)C(C#N)=CN1CCNc2ccccc21	10	-8	1	-8	-1	0
Cc1ccc(C(=O)C2CC2)cc1C	-12	4	17	-15	3	0
Cc1ccc(O)c(NC(=O)c2ccc3c(c2)C(=O)N(Cc2cccnc2)C3=O)c1	-25	33*	1	30	8	9
CC(=O)NC(C)(c1ccccc1)c1nc(-c2csc3ccccc23)cs1 (stereo unspecified)	14	-16	-1	-8	-6	1
CC(C)CC(=O)Nc1cc2c3c(c1)C(C)C(=O)N3CCC2 (stereo unspecified)	13	-10	5	-11	-2	2
SMILES	M1 PAM parental	CHO-K1 Ca antag	CHRM1 PAM	M1 antag	M1 ag	M1 ag parental
CC1CC(C)CN(CCOCCSc2ccc(Cl)cc2)C1 (stereo unspecified)	7	-2	-21	35*	-4	3
CCCCCC#CCN1CCN(C23CC4CC(CC(C4)C2)C3)CC1	19	-20	-15	32	-8	0
O=C1C2CCCN2C(c2cccs2)N1c1ccc(F)cc1 (stereo unspecified)	-5	7	3	-3	-11	3
COc1ccc(OC)c(C2(O)CSC(=Nc3cccnc3)N2Cc2ccco2)c1 (stereo unspecified)	7	-6	2	1	-2	2
CNCCOc1ccccc1-c1ccccc1	11	-12	-4	4	-6	0
Cc1cccc(C(=O)NC(C)C(c2cccs2)N2CCOCC2)c1 (stereo unspecified)	12	-3	-5	7	0	15*
O=C1CCCN2N=C(SCC(=O)Nc3cccc(Cl)c3)SC2=N1	-1	1	-8	9	0	16*
O=C1c2cccc3c([N+](=O)[O-])ccc(c23)C(=O)N1c1ccccn1	9	10	-3	20	-5	0
COc1ccc(-c2cc(C(=O)N(C)Cc3ccccc3F)c3ccccc3n2)cc1OC	1	8	-16	40*	-2	5
O=C(Nc1nnc(-c2ccccc2Cl)o1)c1nc2ccccc2s1	0	0	-6	1	74*	48*
CN(Cc1cccnc1)C(=O)c1ccc(Cl)c(NS(=O)(=O)c2ccc(F)cc2)c1	-18	7	3	1	-2	0
COc1ccc(/C(N)=N/OC(=O)CCc2ccccc2)cc1OC	-1	4	3	2	-6	0
CC12CCC(=O)N1C(C(=O)NNC(=O)COc1ccc(Br)cc1)CS2 (stereo unspecified)	-31	17	-11	33*	-2	0
CCOC(=O)N1CCC(NCCNC(=O)c2ccc(F)cc2)CC1	17	-21	-33	68*	63*	0
COc1ccc2oc(=O)c(C(=O)N3CCN(C(=O)c4ccco4)CC3)cc2c1	17	-12	13	-19	-5	0
N#Cc1c(NC(=O)CSc2nc(N)cc(=O)[nH]2)sc2c1CCCCCC2	-4	8	-2	7	0	4
O=C(Nc1ccc(Cl)c(Cl)c1)c1ccc(Cl)c(Cl)c1	-22	16	-24	37*	-4	8
CCN(CC)C1CCN(Cc2c(C(=O)N3CCCCCCC3)nc3ccc(Cl)cn23)C1 (stereo unspecified)	-24	1	-12	32*	-6	0
Cc1cc(/C=C2/SC(=S)N(c3cccc(C(F)(F)F)c3)C2=O)c(C)n1-c1cccnc1	5	36*	-21	43*	6	9
COC(=O)N/N=C/c1cn(CCOc2ccc(OC)cc2)c2ccccc12	7	0	-9	15	-2	15*
